# Legend:
# Test in all cases: DAPPL (digital affinity profiling via proximity ligation, sequencing); 10 mM Tris-HCl pH 7.5, 50 mM NaCl, 1 mM DTT, 4% glycerol, room temperature, 30 min; GST-TFs on glutathione beads, 16-mer random dsDNA library, 0.1% formaldehyde crosslink after washing; high values mean tight binding
# FEV = molecular target: T1, FEV (Homo sapiens, UniProt Q99581 1-238); settings: protein: recombinant; tags: N-terminal GST; dsDNA, one strand shown
# T1 sequence: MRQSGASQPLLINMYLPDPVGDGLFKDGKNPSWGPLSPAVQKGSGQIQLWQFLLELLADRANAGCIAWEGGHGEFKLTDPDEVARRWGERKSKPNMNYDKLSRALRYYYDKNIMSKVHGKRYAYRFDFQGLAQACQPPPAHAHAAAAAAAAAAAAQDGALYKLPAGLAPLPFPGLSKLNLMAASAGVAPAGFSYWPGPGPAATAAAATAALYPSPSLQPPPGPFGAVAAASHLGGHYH
# In short: (§1)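 Sequencing on an Illumina NextSeq500 followed washing, crosslinking with 0.1% formaldehyde, proximity ligation (BsaI/T4 ligase, 1 h, 37 °C) and PCR amplification of pools that had been incubated for 30 min at room temperature with 200 nmole of a random double-stranded 16-mer DNA library in Tris/NaCl/DTT/glycerol buffer. Each pool held DNA-barcoded human transcription factors, expressed in yeast as GST fusions and captured on glutathione beads, plus a tag-only sample. Binding signal is a hexamer's read frequency for a factor divided by its frequency in the tag-only sample.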
# ETV5 = ETV5 (Homo sapiens, UniProt P41161 1-510); settings: protein: recombinant; tags: N-terminal GST; dsDNA, one strand shown
# Chain of ETV5 (P41161 whole entry): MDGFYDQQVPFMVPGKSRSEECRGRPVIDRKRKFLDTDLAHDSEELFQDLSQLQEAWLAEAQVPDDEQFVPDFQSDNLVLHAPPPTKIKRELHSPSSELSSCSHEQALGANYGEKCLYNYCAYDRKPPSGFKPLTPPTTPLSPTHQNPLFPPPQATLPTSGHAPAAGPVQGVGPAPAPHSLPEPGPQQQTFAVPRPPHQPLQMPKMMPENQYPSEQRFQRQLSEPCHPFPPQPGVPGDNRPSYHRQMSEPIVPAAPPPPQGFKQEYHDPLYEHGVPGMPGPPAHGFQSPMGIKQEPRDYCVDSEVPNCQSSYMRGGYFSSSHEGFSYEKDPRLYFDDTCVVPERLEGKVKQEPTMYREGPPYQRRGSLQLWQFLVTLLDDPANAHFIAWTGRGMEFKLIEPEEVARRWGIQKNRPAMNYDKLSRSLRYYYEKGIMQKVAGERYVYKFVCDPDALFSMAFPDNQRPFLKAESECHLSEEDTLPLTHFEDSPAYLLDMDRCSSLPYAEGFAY
# In short: as §1
# HSF1 = HSF1 (Homo sapiens, UniProt Q00613 1-529); settings: protein: recombinant; tags: N-terminal GST; chain copies: 3; dsDNA, one strand shown
# Chain of HSF1 (Q00613 whole entry): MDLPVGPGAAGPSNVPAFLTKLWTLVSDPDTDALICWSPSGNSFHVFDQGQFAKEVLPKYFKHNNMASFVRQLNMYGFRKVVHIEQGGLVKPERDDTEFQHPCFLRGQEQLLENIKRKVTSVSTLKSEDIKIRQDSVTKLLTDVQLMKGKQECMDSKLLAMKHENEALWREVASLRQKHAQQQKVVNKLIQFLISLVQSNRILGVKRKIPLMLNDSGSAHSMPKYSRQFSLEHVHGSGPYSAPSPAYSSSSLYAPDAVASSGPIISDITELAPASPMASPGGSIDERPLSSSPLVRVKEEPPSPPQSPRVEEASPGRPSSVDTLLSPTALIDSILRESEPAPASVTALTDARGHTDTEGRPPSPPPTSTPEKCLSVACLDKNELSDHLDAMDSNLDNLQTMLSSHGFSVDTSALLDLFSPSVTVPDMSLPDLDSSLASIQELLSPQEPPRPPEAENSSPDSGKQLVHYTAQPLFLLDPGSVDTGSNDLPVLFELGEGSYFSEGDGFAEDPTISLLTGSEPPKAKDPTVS
# In short: as §1
# SPIC = molecular target: T2, SPIC (Homo sapiens, UniProt Q8N5J4 1-248); settings: protein: recombinant; tags: N-terminal GST; dsDNA, one strand shown
# T2 sequence: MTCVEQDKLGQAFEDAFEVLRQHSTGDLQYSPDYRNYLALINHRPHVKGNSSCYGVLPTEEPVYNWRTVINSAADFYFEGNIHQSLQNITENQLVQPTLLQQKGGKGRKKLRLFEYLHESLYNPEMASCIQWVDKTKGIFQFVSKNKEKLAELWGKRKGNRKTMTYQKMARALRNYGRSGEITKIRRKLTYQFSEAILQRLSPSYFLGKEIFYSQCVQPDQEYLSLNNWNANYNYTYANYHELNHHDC
# In short: as §1
# ELF4 = ELF4 (Homo sapiens, UniProt Q99607 1-663); settings: protein: recombinant; tags: N-terminal GST; dsDNA, one strand shown
# Chain of ELF4 (Q99607 whole entry): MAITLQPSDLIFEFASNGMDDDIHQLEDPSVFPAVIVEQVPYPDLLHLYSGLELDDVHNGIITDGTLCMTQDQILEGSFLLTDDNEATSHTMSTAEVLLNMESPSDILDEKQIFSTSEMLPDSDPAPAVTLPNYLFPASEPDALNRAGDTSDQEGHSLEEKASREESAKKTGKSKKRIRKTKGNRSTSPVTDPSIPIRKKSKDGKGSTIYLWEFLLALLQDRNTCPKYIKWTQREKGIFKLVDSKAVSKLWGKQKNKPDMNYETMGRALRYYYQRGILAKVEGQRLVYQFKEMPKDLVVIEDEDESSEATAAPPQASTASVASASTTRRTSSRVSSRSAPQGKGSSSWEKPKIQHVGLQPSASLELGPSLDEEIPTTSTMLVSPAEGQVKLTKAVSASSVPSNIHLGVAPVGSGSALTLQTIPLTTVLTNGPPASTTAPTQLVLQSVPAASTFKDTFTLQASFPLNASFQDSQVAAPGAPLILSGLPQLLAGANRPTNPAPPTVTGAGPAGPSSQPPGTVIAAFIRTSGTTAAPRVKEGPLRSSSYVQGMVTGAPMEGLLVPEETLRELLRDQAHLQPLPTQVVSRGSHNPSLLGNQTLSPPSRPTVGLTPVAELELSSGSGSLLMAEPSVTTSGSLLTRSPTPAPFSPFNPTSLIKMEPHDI
# In short: as §1
# ELK4 = molecular target: T3, ELK4 (Homo sapiens, UniProt P28324-2 1-405); settings: protein: recombinant; tags: N-terminal GST; dsDNA, one strand shown
# T3 sequence: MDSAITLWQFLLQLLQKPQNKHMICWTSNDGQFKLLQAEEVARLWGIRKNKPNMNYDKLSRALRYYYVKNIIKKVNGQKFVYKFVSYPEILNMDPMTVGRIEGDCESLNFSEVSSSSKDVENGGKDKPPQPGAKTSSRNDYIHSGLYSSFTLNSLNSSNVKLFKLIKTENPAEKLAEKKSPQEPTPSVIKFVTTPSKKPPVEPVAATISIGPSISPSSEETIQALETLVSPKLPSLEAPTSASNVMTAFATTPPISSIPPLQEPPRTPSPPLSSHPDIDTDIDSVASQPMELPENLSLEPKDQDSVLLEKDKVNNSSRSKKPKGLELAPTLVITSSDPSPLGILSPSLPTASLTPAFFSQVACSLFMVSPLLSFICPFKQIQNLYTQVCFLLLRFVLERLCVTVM
# In short: as §1
# ETV2 = molecular target: T4, ETV2 (Homo sapiens, UniProt O00321 1-342); settings: protein: recombinant; tags: N-terminal GST; dsDNA, one strand shown
# T4 sequence: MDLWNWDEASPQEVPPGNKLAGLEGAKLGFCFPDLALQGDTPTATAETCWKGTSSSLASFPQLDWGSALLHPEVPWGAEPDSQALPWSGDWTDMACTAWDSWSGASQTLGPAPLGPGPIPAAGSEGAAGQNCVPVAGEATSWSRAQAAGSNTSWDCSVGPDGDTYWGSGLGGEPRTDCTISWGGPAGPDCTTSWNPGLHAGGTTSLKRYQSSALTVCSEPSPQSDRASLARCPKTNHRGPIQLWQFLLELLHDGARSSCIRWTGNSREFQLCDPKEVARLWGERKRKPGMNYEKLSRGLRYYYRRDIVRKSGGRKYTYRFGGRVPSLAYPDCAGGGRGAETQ
# In short: as §1
# ELF3 = molecular target: T5, ELF3 (Homo sapiens, UniProt P78545 1-371); settings: protein: recombinant; tags: N-terminal GST; dsDNA, one strand shown
# T5 sequence: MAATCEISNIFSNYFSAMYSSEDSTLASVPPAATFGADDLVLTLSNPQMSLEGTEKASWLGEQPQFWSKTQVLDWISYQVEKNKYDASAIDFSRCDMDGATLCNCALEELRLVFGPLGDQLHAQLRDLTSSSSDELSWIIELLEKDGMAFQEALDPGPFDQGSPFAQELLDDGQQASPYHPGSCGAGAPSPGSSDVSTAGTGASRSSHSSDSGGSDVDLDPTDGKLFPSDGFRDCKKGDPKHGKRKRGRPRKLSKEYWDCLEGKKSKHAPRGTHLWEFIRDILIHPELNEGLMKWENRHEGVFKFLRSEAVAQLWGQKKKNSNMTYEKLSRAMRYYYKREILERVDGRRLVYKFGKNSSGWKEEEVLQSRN
# In short: as §1
# CRX = CRX (Homo sapiens, UniProt O43186 1-299); settings: protein: recombinant; tags: N-terminal GST; dsDNA, one strand shown
# Chain of CRX (O43186 whole entry): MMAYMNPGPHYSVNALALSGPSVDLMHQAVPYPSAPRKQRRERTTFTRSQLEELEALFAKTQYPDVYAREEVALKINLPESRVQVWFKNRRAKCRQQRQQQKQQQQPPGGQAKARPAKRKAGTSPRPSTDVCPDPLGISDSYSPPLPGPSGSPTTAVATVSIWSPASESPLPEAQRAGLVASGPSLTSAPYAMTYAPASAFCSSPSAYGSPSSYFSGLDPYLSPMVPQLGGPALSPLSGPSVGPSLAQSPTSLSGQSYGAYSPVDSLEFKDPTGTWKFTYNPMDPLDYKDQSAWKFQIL
# In short: as §1
sequence,measurement,setting,value
ACTCGT,binding signal,FEV,"1.2 fold enrichment (6-mer frequency, TF over GST control)"
same,binding signal,ETV5,"1.22 fold enrichment (6-mer frequency, TF over GST control)"
same,binding signal,HSF1,"1.14 fold enrichment (6-mer frequency, TF over GST control)"
same,binding signal,SPIC,"1.16 fold enrichment (6-mer frequency, TF over GST control)"
same,binding signal,ELF4,"1.3 fold enrichment (6-mer frequency, TF over GST control)"
same,binding signal,ELK4,"1.28 fold enrichment (6-mer frequency, TF over GST control)"
same,binding signal,ETV2,"1.21 fold enrichment (6-mer frequency, TF over GST control)"
same,binding signal,ELF3,"1.25 fold enrichment (6-mer frequency, TF over GST control)"
same,binding signal,CRX,"1.08 fold enrichment (6-mer frequency, TF over GST control)"

# — paper PMC7862700, “An all-to-all approach to the identification of sequence-specific readers for epigenetic DNA modifications on cytosine”
